# Source: PubChem BioAssay (NCATS)
# Values without a mark were called inactive. Records with an inconclusive call do not appear. Entries that show only a call come without a potency. Calls of active or inactive are those of the source. Unless noted, the call rests on the fitted dose curve; in most records, active means well fitted curve in the direction sought with a large enough effect; inconclusive means small, poorly fitted or top-dose-only effect, or another doubt; inactive means no such curve, though single readings can be large; an effect the other way counts as inactive or inconclusive.
# How the values were obtained:
# [1] = target: ATP-dependent 6-phosphofructokinase (Trypanosoma brucei brucei) (UniProt O15648); test: qHTS Assay to Find Inhibitors of T. brucei phosphofructokinase: hit validation (AID 492961);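 further: luminescence reports ADP formed as PFK phosphorylates fructose-6-phosphate with ATP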
# Outline: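 Reaction: 0.1 M triethanolamine pH 8.0, 5 mM MgCl2, F6P 0.5 mM, ATP 0.1 mM, PFK 1.25 nM, 45 min RT. Read-out: ADP-Glo luminescence. Analysis: concentration-response fits, classed by r2 and efficacy.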
# 3D7 = test: qHTS profiling for inhibitors of Plasmodium falciparum proliferation (AID 504749); further: nearly all actives have a fitted effect of over 60% in size; further: potency means the concentration at half of the fitted maximal effect; settings: P. falciparum in erythrocytes, SYBR Green DNA, 72 h; series mostly up to 28.7 µM
# Outline: (§1)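 Quantitative HTS: compounds pinned into medium, infected erythrocytes added (0.3% parasitemia, 2.5% hematocrit), 72 h culture at 37 C under 5% CO2. Saponin/Triton lysis with SYBR Green I, overnight RT, then fluorescence read.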
# CP247 = test: as above; settings: P. falciparum in erythrocytes, SYBR Green DNA, 72 h; series mostly up to 28.7 µM
# Outline: as §1
# CP268 = test: as above; settings: P. falciparum in erythrocytes, SYBR Green DNA, 72 h; series mostly up to 28.7 µM
# Outline: as §1
# ECU = test: as above; settings: P. falciparum in erythrocytes, SYBR Green DNA, 72 h; series mostly up to 28.7 µM
# Outline: as §1
# PC49 = test: as above; settings: P. falciparum in erythrocytes, SYBR Green DNA, 72 h; series mostly up to 28.7 µM
# Outline: as §1
# W2 = test: as above; settings: P. falciparum in erythrocytes, SYBR Green DNA, 72 h; series mostly up to 12.8 µM
# Outline: as §1
# [2] = VSVG counterscreen qHTS to identify inhibitors of SARS-CoV-2 cell entry (AID 1645847; calls by dose curve; further: potency means the concentration at half of the fitted maximal effect; nearly all actives have a fitted effect of over 65% in size)
# Outline: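 HEK293-ACE2 cells (Expi293F, human ACE2) pretreated 1 h with compound, then infected with MLV-based VSV-G pseudotyped particles for 48 h at 37 C; luciferase luminescence normalized to VSV-G PP and bald PP wells.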
# [3] = AP1 Signaling Pathway (AID 357; active means well fitted curve in either direction with a large enough effect, not every such curve was filed as active;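 further: ME-180 reporter cells stimulated with EGF at its EC50 level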)
# Outline: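 Beta-lactamase reporter under AP-1 response element, ME-180 background. Stimulus: EC50 EGF. Compound exposure 5 h, 37 °C. Detection: CCF4, 2.5 h RT, 460/530 nm. Values: AC50 from titration.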
# [4] = NFAT Signaling Pathway (AID 444; active means well fitted curve in either direction with a large enough effect, not every such curve was filed as active;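 further: carbachol stimulus at about its EC50 of 1 µM final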); settings: Jurkat NFAT-bla M1, carbachol, beta-lactamase ratio, 5 h
# Outline: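 Jurkat cells carrying an NFAT-driven β-lactamase reporter and co-transfected muscarinic M1 receptor were treated with compound plus carbachol (1 uM final, an EC50 level) for 5 h at 37 °C. CCF4 loading followed for 1 h at RT; 460/530 nm ratio gave %activity.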
# [5] = Stat Signaling Pathway (AID 446; active means well fitted curve in either direction with a large enough effect, not every such curve was filed as active;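 further: ME-180 cervical cancer cells given 40 pM IL-6 alongside compound; SIE-controlled beta-lactamase reporter measured as 460/530 nm FRET emission ratio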)
# Outline: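 Emission at 460 and 530 nm (excitation 405 nm) reports SIE-controlled beta-lactamase in ME-180 cells. Cells received compound with 40 pM IL-6 for 5 hrs at 37 C; data scaled between 300 pM IL-6 and 125 nM JAK-inhibitor controls.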
# [6] = target: Guanine nucleotide-binding protein G(i) subunit alpha-1 (Homo sapiens) (UniProt P63096); test: qHTS Assay for Inhibitors of RGS12 GoLoco Motif Activity (Green Fluorophore) (AID 879);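 further: negative values mean loss of peptide binding seen as reduced polarization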
# Outline: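 A drop in FITC polarization marked displacement of the FITC-tagged RGS12 GoLoco peptide (10 nM) from Gαi1 (50 nM). Compounds were incubated 10 min at room temperature in Tris pH 7.5 buffer containing 150 mM NaCl, 0.1 mM GDP and 0.05% NP40; unlabeled peptide titration served as control.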
# [7] = target: Pyruvate kinase (Leishmania mexicana) (UniProt Q27686); test: qHTS Validation Assay for Inhibitors of Leishmania Mexicana Pyruvate Kinase (AID 945)
# Outline: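 qHTS eight-point titrations against 0.2 nM LmPYK (E451W) in imidazole buffer pH 7.2 with 0.5 mM PEP, 0.1 mM ADP; 1 h, room temperature. Readout: PKLight luminescence, normalized to neutral DMSO wells.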
# [8] = target: Pyruvate kinase PKM (Homo sapiens) (UniProt P14618); test: qHTS Assay for Activators of Human Muscle Pyruvate Kinase (AID 954; active means well fitted curve in the direction sought with a large enough effect, not every such curve was filed as active)
# Outline: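 PKM2, human, >95% pure, 0.1 nM; PEP 0.5 mM (Km), ADP 0.1 mM; 50 mM imidazole pH 7.2, 50 mM KCl, 0.01% Tween 20, 0.05% BSA; 1 h RT; luciferase luminescence readout.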
# [9] = target: Alpha-galactosidase (Coffea arabica) (UniProt Q42656); test: Counterscreen for Glucocerebrosidase Inhibitors: qHTS Assay for Coffee Bean alpha-Galactosidase at pH 4.5 (AID 957)
# Outline: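 Enzyme is added first (2 nM final), then compounds titrated from 0.7 nM to 77 uM, then 80 uM 4-methylumbelliferyl alpha-D-galactopyranoside; after 20 min at room temperature a pH 10 NaOH/glycine stop precedes fluorescence reading at 365/440 nm.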
# [10] = target: alpha-glucosidase (Oryza sativa, rice) (UniProt Q653V4); test: Counterscreen for Glucocerebrosidase Inhibitors: qHTS Assay for Rice alpha-Glucosidase at pH 5.0 (AID 997)
# Outline: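 Endpoint fluorogenic assay at pH 5.0: compounds (0.7 nM to 77 uM) titrated against 4 nM rice enzyme and 400 uM 4-MU-alpha-glucoside for 20 min at room temperature; NaOH/glycine stop, read ex 365/em 440 nm, Hill-fitted AC50.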
# [11] = target: Alpha-galactosidase (Coffea arabica) (UniProt Q42656); test: Counterscreen for Glucocerebrosidase Inhibitors: qHTS Assay for Coffee Bean alpha-Galactosidase at pH 5.9 (AID 998)
# Outline: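 In 50 mM citric acid pH 5.9 with 0.005% Tween-20, coffee bean enzyme hydrolyses 80 uM 4-MU alpha-D-galactopyranoside over 20 min at RT. Activity is normalized to controls; AC50 comes from Hill-modelled concentration-response data.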
# [12] = target: Cytochrome P450 3A4 (Homo sapiens) (UniProt P08684); test: qHTS Assay for Inhibitors and Substrates of Cytochrome P450 3A4 (AID 884); further: nearly all actives have a fitted effect of over 50% in size; further: potency means the concentration at half of the fitted maximal effect
# Outline: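 Luminescent readout of luciferin produced by CYP3A4 (20 nM) dealkylation of Luciferin-PPXE, 25 uM (its KM). NADPH-driven reaction ran 60 min at RT after 10 min compound preincubation; data scaled to 57 uM ketoconazole as 100% inhibition.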
# [13] = Primary qHTS for inhibitors of MERS-S pseudo-typed particle cell entry (AID 1479149; calls by dose curve; further: nearly all actives have a fitted effect of over 60% in size); settings: outcome: dose series up to 57.1 µM unless noted
# [14] = target: Cytochrome P450 3A4 (Homo sapiens) (UniProt P08684); test: qHTS Assay for Activators of Cytochrome P450 3A4 (AID 885); further: nearly all actives have a fitted effect of over 65% in size
# Outline: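 Activators are scored by enhanced luminescence from CYP3A4 conversion of luciferin-PPXE (25uM, equal to KM) to luciferin, after 60 min at RT with an NADPH-regenerating system.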
# Pyruvate kinase PKM (Homo sapiens), sequence (P14618 whole entry, looked up): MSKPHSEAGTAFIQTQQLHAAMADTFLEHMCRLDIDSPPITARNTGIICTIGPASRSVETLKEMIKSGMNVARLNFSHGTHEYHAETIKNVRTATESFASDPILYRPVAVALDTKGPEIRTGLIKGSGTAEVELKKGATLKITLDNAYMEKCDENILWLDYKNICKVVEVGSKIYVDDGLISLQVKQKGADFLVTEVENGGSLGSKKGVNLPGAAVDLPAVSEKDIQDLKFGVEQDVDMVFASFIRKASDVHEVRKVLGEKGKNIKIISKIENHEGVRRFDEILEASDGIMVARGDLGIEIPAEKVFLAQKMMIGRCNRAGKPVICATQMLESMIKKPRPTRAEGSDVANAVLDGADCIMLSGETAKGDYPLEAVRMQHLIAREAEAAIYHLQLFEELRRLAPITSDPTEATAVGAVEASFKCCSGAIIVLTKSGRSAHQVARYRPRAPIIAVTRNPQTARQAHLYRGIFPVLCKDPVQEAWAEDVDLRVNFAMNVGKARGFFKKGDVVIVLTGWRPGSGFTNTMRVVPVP
# Pyruvate kinase (Leishmania mexicana), sequence (Q27686 2-499 E452W): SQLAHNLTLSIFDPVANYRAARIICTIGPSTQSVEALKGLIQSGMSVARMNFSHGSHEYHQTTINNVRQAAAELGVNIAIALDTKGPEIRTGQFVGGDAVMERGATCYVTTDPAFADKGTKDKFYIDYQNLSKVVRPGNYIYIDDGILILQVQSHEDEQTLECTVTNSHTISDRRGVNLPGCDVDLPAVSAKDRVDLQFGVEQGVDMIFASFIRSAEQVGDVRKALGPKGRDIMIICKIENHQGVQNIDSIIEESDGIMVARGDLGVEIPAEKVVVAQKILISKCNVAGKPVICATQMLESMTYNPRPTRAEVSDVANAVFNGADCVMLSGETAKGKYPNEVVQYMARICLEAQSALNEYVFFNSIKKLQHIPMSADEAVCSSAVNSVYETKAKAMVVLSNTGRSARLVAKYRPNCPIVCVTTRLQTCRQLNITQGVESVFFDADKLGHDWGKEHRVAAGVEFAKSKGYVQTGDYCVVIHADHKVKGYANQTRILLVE
# Guanine nucleotide-binding protein G(i) subunit alpha-1 (Homo sapiens), sequence (P63096 whole entry, looked up): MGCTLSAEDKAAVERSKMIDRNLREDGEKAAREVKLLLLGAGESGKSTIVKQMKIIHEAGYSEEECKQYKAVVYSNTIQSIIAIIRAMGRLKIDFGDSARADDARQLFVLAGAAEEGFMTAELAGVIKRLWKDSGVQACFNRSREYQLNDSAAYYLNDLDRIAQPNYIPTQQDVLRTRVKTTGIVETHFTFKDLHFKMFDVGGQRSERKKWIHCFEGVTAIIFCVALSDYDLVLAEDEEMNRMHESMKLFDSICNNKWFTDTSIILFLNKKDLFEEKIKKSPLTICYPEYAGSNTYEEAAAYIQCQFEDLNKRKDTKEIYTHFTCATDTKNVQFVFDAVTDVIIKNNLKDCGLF
# Alpha-galactosidase (Coffea arabica), sequence (Q42656 whole entry, looked up): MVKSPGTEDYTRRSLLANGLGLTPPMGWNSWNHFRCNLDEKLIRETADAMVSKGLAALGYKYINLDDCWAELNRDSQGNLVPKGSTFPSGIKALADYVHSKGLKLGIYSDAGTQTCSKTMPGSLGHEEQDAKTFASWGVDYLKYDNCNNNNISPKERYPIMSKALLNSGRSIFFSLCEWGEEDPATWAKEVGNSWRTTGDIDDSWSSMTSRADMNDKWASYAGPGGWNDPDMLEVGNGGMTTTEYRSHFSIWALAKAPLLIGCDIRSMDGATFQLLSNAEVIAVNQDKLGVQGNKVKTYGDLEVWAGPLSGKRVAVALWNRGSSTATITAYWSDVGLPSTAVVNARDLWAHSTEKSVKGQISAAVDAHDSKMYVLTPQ
# Cytochrome P450 3A4 (Homo sapiens), sequence (P08684 whole entry, looked up): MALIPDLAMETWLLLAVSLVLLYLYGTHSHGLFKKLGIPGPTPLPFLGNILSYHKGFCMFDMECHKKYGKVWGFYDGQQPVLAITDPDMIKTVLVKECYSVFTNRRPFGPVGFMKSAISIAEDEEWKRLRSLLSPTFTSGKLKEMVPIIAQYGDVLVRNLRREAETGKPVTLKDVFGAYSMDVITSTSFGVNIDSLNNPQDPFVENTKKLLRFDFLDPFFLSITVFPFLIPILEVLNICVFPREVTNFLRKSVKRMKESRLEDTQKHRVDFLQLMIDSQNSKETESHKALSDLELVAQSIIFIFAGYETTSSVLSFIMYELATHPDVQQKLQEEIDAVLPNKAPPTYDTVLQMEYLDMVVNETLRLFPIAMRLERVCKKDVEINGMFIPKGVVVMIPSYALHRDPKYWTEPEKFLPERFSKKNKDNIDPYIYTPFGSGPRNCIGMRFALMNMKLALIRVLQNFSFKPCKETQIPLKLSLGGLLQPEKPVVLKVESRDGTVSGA
# ATP-dependent 6-phosphofructokinase (Trypanosoma brucei brucei), sequence (O15648 whole entry, looked up): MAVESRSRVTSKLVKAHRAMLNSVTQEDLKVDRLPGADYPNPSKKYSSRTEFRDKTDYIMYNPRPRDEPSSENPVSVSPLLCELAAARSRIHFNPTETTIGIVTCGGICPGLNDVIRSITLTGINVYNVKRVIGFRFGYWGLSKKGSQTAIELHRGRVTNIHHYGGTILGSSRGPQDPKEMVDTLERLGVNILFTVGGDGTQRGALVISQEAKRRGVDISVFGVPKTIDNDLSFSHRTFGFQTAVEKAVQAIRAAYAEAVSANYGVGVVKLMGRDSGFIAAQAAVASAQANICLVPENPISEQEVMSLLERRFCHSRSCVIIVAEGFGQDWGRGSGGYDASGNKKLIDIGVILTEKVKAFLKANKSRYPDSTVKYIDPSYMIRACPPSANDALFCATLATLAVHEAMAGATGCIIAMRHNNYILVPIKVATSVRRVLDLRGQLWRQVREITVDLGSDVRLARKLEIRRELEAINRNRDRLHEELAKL
structure (smiles),measurement,setting,value
CCN(CC)C(=O)N[C@@H]1C[C@@H]2c3cccc4[nH]cc(c34)C[C@H]2N(C)C1,Potency,[1],inactive
same,Potency,3D7,inactive
same,Potency,CP247,inactive
same,Potency,CP268,inactive
same,Potency,ECU,inactive
same,Potency,PC49,inactive
same,Potency,W2,1690 nM (active)
C/C1=C/C[C@@H](/C(C)=C/c2csc(C)n2)OC(=O)C[C@H](O)C(C)(C)C(=O)[C@H](C)[C@@H](O)[C@@H](C)CCC1,Potency,[2],60.7 nM (active)
C[C@H]1OC[C@@H](C[N+](C)(C)C)O1,outcome,[3],inactive
same,"activity change, negative = inhibition",[4]; at 17.2 µM (top of the series),147% [activator] (active)
same,outcome,[5],inactive
same,outcome,[6],inactive
same,Potency,[7],inactive
same,outcome,[8],inactive
same,outcome,[9],inactive
same,outcome,[10],inactive
same,outcome,[11],inactive
C[N+]1(C)C2CC(OC(=O)C(CO)c3ccccc3)CC1C1OC12 (stereo not drawn),Potency,[12],inactive
COCC(=O)Nc1cc(Sc2ccccc2)ccc1N=C(NC(=O)OC)NC(=O)OC,Potency,[13],inactive
C=C1CC2C3CCC4=CC(=O)C=C[C@]4(C)[C@@]3(F)[C@@H](O)C[C@]2(C)[C@@]1(O)C(=O)COC(C)=O (stereo partly drawn),Potency,[13],inactive
Oc1ccc2c3c1O[C@H]1[C@@H](O)CC[C@@]4(O)C(C2)N(CC2CCC2)CCC314 (stereo partly drawn),Potency,[1],inactive
same,Potency,3D7,inactive
same,Potency,CP247,inactive
same,Potency,CP268,inactive
same,Potency,ECU,inactive
same,Potency,PC49,inactive
same,Potency,W2,inactive
CCC1/C=C/C=CCC(C)C(O)[C@@](C)(O)C(=O)C(C)C(O)C(C)C(=O)C(C)C(O)C(C)C=CC(=O)O[C@H]2C(C)C(CC1)O[C@]1(CCC(C)C(CC(C)O)O1)C2C (stereo partly drawn),Potency,[12],7940 nM (active)
same,Potency,[14],inactive
CCCN(CCC)C(=O)Cc1c(-c2ccc(Cl)cc2)nc2c(Cl)cc(Cl)cn12,outcome,[3],inactive
same,"activity change, negative = inhibition",[4]; at 38 µM (top of the series),7.25%
same,outcome,[5],inactive
same,outcome,[6],inactive
same,Potency,[14],inactive
same,Potency,[7],inactive
same,outcome,[8],inactive
same,outcome,[9],inactive
same,outcome,[10],inactive
same,outcome,[11],inactive
C#CCN(C)C(C)Cc1ccccc1 (stereo not drawn),outcome,[3],inactive
same,"activity change, negative = inhibition",[4]; at 17.2 µM (top of the series),-4.45%
same,outcome,[5],inactive
COc1cc(C=C(C#N)C#N)cc(O)c1O,outcome,[3],inactive
same,"activity change, negative = inhibition",[4]; at 38 µM (top of the series),-29.4%
same,outcome,[5],inactive
same,outcome,[6],inactive
same,Potency,[14],inactive
same,Potency,[7],inactive
same,outcome,[8],inactive
same,outcome,[9],inactive
same,outcome,[10],inactive
same,outcome,[11],inactive
C[C@@H]1CCC[C@H](C)N1NC(=O)c1ccc(Cl)c(S(N)(=O)=O)c1,Potency,[13],inactive
